Target: T1, Methionyl-tRNA synthetase, putative (Leishmania donovani (strain BPK282A1)) (UniProt E9BF75)
T1 sequence (whole entry): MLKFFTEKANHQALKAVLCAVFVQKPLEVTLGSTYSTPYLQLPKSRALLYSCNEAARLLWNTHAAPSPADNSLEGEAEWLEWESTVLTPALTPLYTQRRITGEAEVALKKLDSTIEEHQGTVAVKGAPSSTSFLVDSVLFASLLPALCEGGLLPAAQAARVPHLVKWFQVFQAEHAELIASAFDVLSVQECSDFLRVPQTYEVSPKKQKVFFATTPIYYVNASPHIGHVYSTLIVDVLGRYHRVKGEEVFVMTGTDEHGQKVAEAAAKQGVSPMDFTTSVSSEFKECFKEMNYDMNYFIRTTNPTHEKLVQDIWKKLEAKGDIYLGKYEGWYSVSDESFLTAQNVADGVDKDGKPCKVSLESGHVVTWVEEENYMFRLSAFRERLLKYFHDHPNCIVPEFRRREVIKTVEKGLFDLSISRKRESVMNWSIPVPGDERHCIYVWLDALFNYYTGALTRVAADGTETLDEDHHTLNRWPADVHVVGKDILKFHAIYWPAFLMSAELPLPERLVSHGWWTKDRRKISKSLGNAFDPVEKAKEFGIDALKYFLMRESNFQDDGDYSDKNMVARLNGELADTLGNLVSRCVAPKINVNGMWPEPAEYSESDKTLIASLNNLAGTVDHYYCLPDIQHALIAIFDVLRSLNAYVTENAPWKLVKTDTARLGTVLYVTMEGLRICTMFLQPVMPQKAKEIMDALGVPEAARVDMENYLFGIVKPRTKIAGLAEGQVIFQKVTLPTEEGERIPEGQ
Assay: Leishmania donovani Methionine tRNA synthetase (LdMetRS):v7. Dose response assay
Format: functional
Parameters: conc 80 nM, time 150 minutes

O=C(C1CCC1)N1CCC(c2ncc3c(n2)CCNC3)CC1
PXC50 (MAX_EFFECT 30.83900227): < 4 | PXC50 (MAX_EFFECT 33.27102804): < 4

CCNc1cc(-c2ccccn2)nc(Nc2ccc(F)cc2)n1
PXC50 (MAX_EFFECT 11.72707889): < 4 | PXC50 (MAX_EFFECT 12.21532091): < 4

CN(CCN)c1nc(Nc2ccc(F)c(F)c2)nc2c1cnn2C
PXC50 (BOTTOM 2.133170856, HILLSLOPE 1.093077372, MAX_EFFECT 77.62557078, TOP 100.0): 4.41 | PXC50 (BOTTOM 3.57857286, HILLSLOPE 1.096477566, MAX_EFFECT 74.90566038, TOP 102.700119): 4.36 | PXC50 (BOTTOM 5.354463627, HILLSLOPE 0.967320352, MAX_EFFECT 79.31688805, TOP 100.0): 4.54

CN(C)c1nc2c(c(N3CCc4ccccc4C3)n1)CCNC2
PXC50 (BOTTOM 4.386431105, HILLSLOPE 1.427859325, MAX_EFFECT 80.85808581, TOP 100.0): 4.37 | PXC50 (BOTTOM 4.719660638, HILLSLOPE 1.487233723, MAX_EFFECT 73.91304348, TOP 100.0): 4.28 | PXC50 (BOTTOM 4.739489756, HILLSLOPE 1.201717489, MAX_EFFECT 56.63082437, TOP 100.0): 4.07

O=S(=O)(NCC1CC1)c1cccnc1Nc1cccc(C(F)(F)F)c1
PXC50 (MAX_EFFECT 6.072106262): < 4 | PXC50 (MAX_EFFECT 13.21585903): < 4 | PXC50 (MAX_EFFECT 16.32231405): < 4

CNc1nc(Nc2ccc(F)c(F)c2)nc2c1cnn2C
PXC50 (BOTTOM 0.870209489, HILLSLOPE 0.808254997, MAX_EFFECT 89.4026975, TOP 100.0): 5.22 | PXC50 (BOTTOM 6.300791226, HILLSLOPE 0.864616698, MAX_EFFECT 89.69957082, TOP 97.1703974): 5.16 | PXC50 (BOTTOM -2.296989521, HILLSLOPE 0.747850258, MAX_EFFECT 89.3111639, TOP 97.09484857): 5.35

CC(C)CCNc1nnc(C(C)C)s1
PXC50 (MAX_EFFECT 4.081632653): < 4 | PXC50 (MAX_EFFECT 6.479859895): < 4 | PXC50 (MAX_EFFECT 7.971014493): < 4

CCc1[nH]c2c(CNc3nc(C)cc(NC)n3)cc(C)cc2c1C
PXC50 (BOTTOM 0.67274626, HILLSLOPE 1.539733885, MAX_EFFECT 72.46376812, TOP 100.0): 4.25 | PXC50 (BOTTOM -0.906983609, HILLSLOPE 1.456210781, MAX_EFFECT 70.06802721, TOP 103.3868667): 4.22 | PXC50 (MAX_EFFECT 28.19614711): < 4

CC(=O)N1CCN(c2nc(C(F)(F)F)nc3sc(C)c(C)c23)CC1
PXC50 (MAX_EFFECT 7.310704961): < 4 | PXC50 (MAX_EFFECT 8.093994778): < 4

Cn1ccnc1CN(CCO)C(=O)C1CCN(C(=O)C2CC2)CC1
PXC50 (MAX_EFFECT 3.401360544): < 4 | PXC50 (MAX_EFFECT 4.347826087): < 4 | PXC50 (MAX_EFFECT 10.33274956): < 4

C1CCCN(CC2CCCN(Cc3noc(C4CC4)n3)C2)CC1 (stereo not drawn)
PXC50 (BOTTOM 4.352296135, HILLSLOPE 1.766055102, MAX_EFFECT 53.69127517, TOP 86.72954931): 4.1 | PXC50 (BOTTOM 8.24905968, HILLSLOPE 1.172496443, MAX_EFFECT 57.63888889, TOP 100.0): 4.05 | PXC50 (MAX_EFFECT 48.70017331): < 4

N[C@H](COc1cccc(F)c1Oc1ccc(Cl)cc1)c1ccccc1
PXC50 (BOTTOM 4.511954534, HILLSLOPE 1.875524354, MAX_EFFECT 67.28778468, TOP 93.68195714): 4.2 | PXC50 (BOTTOM -3.133728258, HILLSLOPE 1.050142996, MAX_EFFECT 53.9445629, TOP 100.0): 4.1

CN(C)S(=O)(=O)c1cccnc1Nc1cccc(C(F)(F)F)c1
PXC50 (MAX_EFFECT 3.964757709): < 4 | PXC50 (MAX_EFFECT 9.867172676): < 4 | PXC50 (MAX_EFFECT -2.272727273): < 4

NS(=O)(=O)c1cccc(Nc2ncccc2S(N)(=O)=O)c1
PXC50 (MAX_EFFECT 9.108159393): < 4 | PXC50 (MAX_EFFECT 16.73553719): < 4 | PXC50 (MAX_EFFECT 21.14537445): < 4

COCCNc1nc(Nc2ccc(F)c(F)c2)nc2c1cnn2C
PXC50 (BOTTOM 0.0, HILLSLOPE 0.788642153, MAX_EFFECT 89.69957082, TOP 101.1762058): 5.15 | PXC50 (BOTTOM 0.0, HILLSLOPE 0.880096509, MAX_EFFECT 92.63657957, TOP 99.00872691): 5.23 | PXC50 (BOTTOM -0.84748474, HILLSLOPE 0.841528212, MAX_EFFECT 93.81044487, TOP 101.2621412): 5.29

NS(=O)(=O)c1cccnc1Nc1cc(C(=O)N2CCC2)cc(C(F)(F)F)c1
PXC50 (MAX_EFFECT 2.375296912): < 4 | PXC50 (MAX_EFFECT 5.755395683): < 4 | PXC50 (MAX_EFFECT -0.429184549): < 4

CC(CO)Nc1nc(Nc2ccc(F)c(F)c2)nc2c1cnn2C (stereo not drawn)
PXC50 (BOTTOM 2.552520772, HILLSLOPE 1.745088914, MAX_EFFECT 107.6446281, TOP 100.0): 4.83 | PXC50 (BOTTOM 8.006700064, HILLSLOPE 1.180035315, MAX_EFFECT 70.20872865, TOP 73.72941327): 5.16 | PXC50 (BOTTOM -2.864211308, HILLSLOPE 1.095022811, MAX_EFFECT 93.83259912, TOP 100.0): 4.9

NS(=O)(=O)c1cccnc1Nc1cccc(C(F)(F)F)c1
PXC50 (MAX_EFFECT 8.810572687): < 4 | PXC50 (MAX_EFFECT 8.888888889): < 4 | PXC50 (MAX_EFFECT 15.90909091): < 4

Cc1cc(C)n(-c2nc(NC3CCCC3)c3c4c(sc3n2)CCCC4)n1
PXC50 (MAX_EFFECT 22.91666667): < 4 | PXC50 (MAX_EFFECT 34.21052632): < 4

NCC1CCN(C2CCN(c3ccc(-c4ccco4)cc3)CC2)C1 (stereo not drawn)
PXC50 (BOTTOM 4.43866672, HILLSLOPE 0.884621075, MAX_EFFECT 64.49275362, TOP 100.0): 4.31 | PXC50 (BOTTOM 4.60090898, HILLSLOPE 1.046241477, MAX_EFFECT 65.98639456, TOP 92.93543159): 4.34 | PXC50 (BOTTOM 4.64806131, HILLSLOPE 0.783599422, MAX_EFFECT 54.46584939, TOP 100.0): 4.09

OCCNc1nc(Nc2ccc(F)c(F)c2)nc2[nH]ncc12
PXC50 (BOTTOM 3.46805435, HILLSLOPE 2.296919563, MAX_EFFECT 68.49315068, TOP 65.56498053): 5.11 | PXC50 (BOTTOM 8.366568489, HILLSLOPE 1.390922894, MAX_EFFECT 66.79316888, TOP 71.6605159): 5.22 | PXC50 (BOTTOM -5.242433447, HILLSLOPE 1.269255479, MAX_EFFECT 62.45283019, TOP 64.77487353): 5.31

Cn1ncc2c(NCC3CC3)nc(Nc3ccc(F)c(F)c3)nc21
PXC50 (BOTTOM 0.0, HILLSLOPE 1.193695984, MAX_EFFECT 69.21119593, TOP 72.54722957): 5.02 | PXC50 (BOTTOM -3.303876123, HILLSLOPE 0.978123659, MAX_EFFECT 83.23699422, TOP 90.5971187): 5.12 | PXC50 (BOTTOM -7.642255371, HILLSLOPE 0.84165704, MAX_EFFECT 66.22807018, TOP 86.93864885): 4.93

N[C@H](COc1cccc(F)c1Oc1ccc(Cl)cc1)Cc1ccccc1
PXC50 (BOTTOM 1.014480123, HILLSLOPE 1.236846962, MAX_EFFECT 63.97515528, TOP 100.0): 4.22 | PXC50 (BOTTOM 4.768215501, HILLSLOPE 2.241755438, MAX_EFFECT 75.26652452, TOP 100.0): 4.22

Cc1ncc(CCNc2nc(Nc3ccc(F)c(F)c3)nc3c2cnn3C)s1
PXC50 (MAX_EFFECT 15.8490566): < 4 | PXC50 (MAX_EFFECT 21.03004292): < 4 | PXC50 (MAX_EFFECT 21.85273159): < 4

CNc1nc(CN2CCOCC2)nc2sc3c(c12)CCC(C)C3 (stereo not drawn)
PXC50 (MAX_EFFECT 4.668304668): < 4 | PXC50 (MAX_EFFECT 7.035175879): < 4

Reference: ChEMBL document CHEMBL3988442, “University of Dundee, Small-Polar-MMV Screening Library” (2021)
